Compound activity deposited in PubChem by National Center for Advancing Translational Sciences (NCATS).
p53 reactivator: re-activators of mutant p53; H1299 p53-A138V BP100-luciferase reporter, luminescence, 24 h; Potency, µM (doses to about 92.2 µM), for inactives: at the highest dose activity change, positive = activation, hits mostly activators; 320,000 tested, 0.063% active; AID 504706; also: potency is read from the fitted curve at half-maximal effect; % of control where 0% means no effect; nearly all actives have a fitted effect of over 45% in size
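H1299 (p53-null), stable ts p53-A138V + BP100-Luc; 1000 cells/well, Opti-MEM/10% FBS; cpd 4 pt, 1:5; 24 h, 37 deg C, 5% CO2; detection reagent 10 min RT; luminescence.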
Tb PFK inh: blocks T. brucei phosphofructokinase. O15648. T. brucei PFK, ADP-Glo luminescence. Potency, µM (titrated, usually from 57.5 µM), for inactives: at the highest dose activity, negative = inhibition, hits mostly inhibitors. 330,000 tested, 0.17% active;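 also: potency is read from the fitted curve at half-maximal effect; 0% = uninhibited 1x PFK enzyme wells and -100% = no-enzyme wells; nearly all actives have a fitted effect of over 60% in size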
Target sequence (O15648 whole entry, looked up): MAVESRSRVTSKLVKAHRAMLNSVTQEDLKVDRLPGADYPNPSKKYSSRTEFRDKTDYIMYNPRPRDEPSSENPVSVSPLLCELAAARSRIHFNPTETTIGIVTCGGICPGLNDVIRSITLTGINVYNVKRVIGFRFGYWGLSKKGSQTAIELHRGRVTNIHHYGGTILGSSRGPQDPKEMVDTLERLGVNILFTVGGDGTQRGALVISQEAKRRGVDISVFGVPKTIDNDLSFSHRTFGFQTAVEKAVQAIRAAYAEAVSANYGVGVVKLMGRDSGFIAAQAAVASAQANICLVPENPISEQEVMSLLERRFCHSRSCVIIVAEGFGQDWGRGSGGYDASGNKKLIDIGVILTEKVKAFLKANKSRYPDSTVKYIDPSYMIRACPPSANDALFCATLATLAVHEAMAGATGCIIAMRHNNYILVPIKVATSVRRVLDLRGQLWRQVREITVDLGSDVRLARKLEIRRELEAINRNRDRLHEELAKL
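1.25 nM PFK with 0.5 mM F6P and 0.1 mM ATP in 0.1 M TEA pH 8.0, 5 mM MgCl2, incubated 45 min at room temperature; ADP measured by ADP-Glo luminescence; compounds titrated up to 57 uM.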
RXFP1 ag: activates the human relaxin receptor RXFP1. HEK293T-RXFP1 cAMP TR-FRET, 30 min; response scale: percent of porcine relaxin response, buffer zero. Potency, µM (titrated, usually from 57.5 µM), for the others: at the highest dose activation, most hits filed as activators. 370,000 tested, 0.3% active. AID 2676; also: potency is read from the fitted curve at half-maximal effect; % is scaled to controls: 0 for no effect and ±100 for the full control effect; nearly all actives have a fitted effect of over 60% in size
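Agonist response is measured as cAMP accumulation in an RXFP1-transfected HEK293T line under PDE4 inhibition. Values are scaled between buffer-only and 29 nM porcine relaxin, and EC50s come from standard Hill equation fits.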
RXFP1 antag: blocks the human relaxin receptor RXFP1 | activity change, negative = inhibition, % at 57.5 µM | 350,000 tested, 0.59% active | AID 1259400 | Q9HBX9 | HEK293-RXFP1, relaxin-stimulated cAMP HTRF, 30 min; stronger effect = lower value;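 active = activity change of -60% or lower, but not beyond a set lower limit; inconclusive = change between -60% and -40%, or beyond the set limit; inactive = change above -40%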; also: % is scaled to controls: 0 for no effect and ±100 for the full control effect
gsp agonist: activates gsp, the McCune-Albright syndrome mutation; Potency, µM (titrated, usually from 76.9 µM), inactives show at the top dose activation (cAMP increase), most hits filed as activators; AID 624287; gsp mutant cells, cAMP HTRF, 30 min; 340,000 tested, 0.13% active; active = well fitted activation curve with a large enough effect; inconclusive = small, poorly fitted or top-dose-only effect, or another doubt; inactive = no such curve, though single readings can be large or run the other way; cell line not stated here;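 also: phosphodiesterase inhibitor Ro 20-1724 added with compounds to block cAMP breakdown; potency is read from the fitted curve at half-maximal effect; nearly all actives have a fitted effect of over 60% in size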
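Cells in DMEM/10% FBS with G418 were pretreated with compounds in DMSO plus […] (300 uM stock) for 30 min at 37C. cAMP was measured by HTRF (cAMP-d2 plus anti-cAMP antibody-K) after 30 min at room temperature.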
gsp antagonist: antagonists of gsp mutant (McCune-Albright syndrome) | gsp-mutant cells, cAMP HTRF, 30 min | Potency, µM (top dose mostly 76.9 µM), without a hit: at the top dose activity change, negative = inhibition, most hits filed as inhibitors | 340,000 tested, 0.4% active; calls by dose curve; cell line not stated here;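 also: intracellular cAMP measured with PDE inhibitor Ro 20-1724 present during compound exposure; potency is read from the fitted curve at half-maximal effect; % is scaled to controls: 0 for no effect and ±100 for the full control effect; nearly all actives have a fitted effect of over 65% in size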
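G418-selected cells were plated in DMEM/10% FBS for 16-24 h at 37C, then treated with compounds plus the PDE inhibitor […] (300 uM solution added) for 30 min at 37C. Intracellular cAMP was measured by HTRF after 30 min lysis at room temperature.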
* marks the source's active call; other numbers are inactive results; ! = a repeat was not active; [ ] = remark or other dose. Hits are enriched below; roughly 1.1% of the tested compounds scored in any of these assays. Unless noted, calls follow the shape of the dose curve; as a rule, active = well fitted curve in the direction sought with a large enough effect; inconclusive = small, poorly fitted or top-dose-only effect, or another doubt; inactive = no such curve, though single readings can be large; an effect the other way counts as inactive or inconclusive.

How did C[C@@H](C(=O)NCc1c(F)cccc1Cl)N1C(=O)N2CCc3c([nH]c4ccccc34)[C@@]2(C)C1=O do in these assays?
p53 reactivator: 11%; Tb PFK inh: 3%; RXFP1 ag: 1%; gsp antagonist: -24%

What do the screens show for `Clc1ccccc1N=C1NN=C(c2cccs2)CS1`?
p53 reactivator: inconclusive; Tb PFK inh: -8%; RXFP1 ag: 1%; RXFP1 antag: -83*; gsp agonist: 0%[15.4 µM]; gsp antagonist: 4%

What do the screens show for `COc1cccc(CN2CCN(Cc3cccn3-c3cccnc3)CC2CCO)c1` (stereo unspecified)?
p53 reactivator: -2%; Tb PFK inh: 1%; RXFP1 ag: 1%; RXFP1 antag: -7; gsp agonist: -13%; gsp antagonist: 50µM*

How did COc1ccc(NC(=O)[C@H](Cc2ccccc2)N2Cc3ccccc3C2=O)cc1OC do in these assays?
RXFP1 ag: -1%

What do the screens show for `O=C(CCN1C(=O)C2CCCCC2C1=O)Nc1nc2ccc(F)cc2s1` (stereo unspecified)?
p53 reactivator: inconclusive; Tb PFK inh: 2%; RXFP1 ag: 3%; RXFP1 antag: 1; gsp agonist: -7%; gsp antagonist: 19%

What do the screens show for `CCCOc1cccc(-c2nc3ccccc3c(=O)o2)c1`?
p53 reactivator: 16%; Tb PFK inh: 8%; RXFP1 ag: 1%; RXFP1 antag: -84*; gsp agonist: -8%[15.4 µM]; gsp antagonist: inconclusive

What do the screens show for `CCOC(=O)N1CCN(C2=CC(=O)OC23CCCCC3)CC1`?
p53 reactivator: 6%; Tb PFK inh: -8%; RXFP1 ag: 0%; RXFP1 antag: -17; gsp agonist: 3%; gsp antagonist: 4%

Results for CCCn1c2ccccc2c2cnn(CC(=O)NCCCN(CC)c3ccccc3)c(=O)c21 ?
RXFP1 ag: -2%; RXFP1 antag: 9

Results for Cc1nc2ccccn2c(=O)c1CCN1CCC(C(=O)c2ccc(F)cc2)CC1 ?
p53 reactivator: 0%; Tb PFK inh: 0%; RXFP1 ag: 1%; RXFP1 antag: 19; gsp antagonist: -15%

How did CCN(CC)S(=O)(=O)c1ccc(C(=O)Nc2nnc(NC(=S)Nc3ccccc3)s2)cc1 do in these assays?
p53 reactivator: 14%; Tb PFK inh: 1%; RXFP1 ag: 0%; RXFP1 antag: -85*; gsp agonist: -6%[15.4 µM]; gsp antagonist: -5%

Results for Cc1cc(C)n(-c2cc(C(C)(C)C)nc3c(-c4ccc(Cl)cc4)cnn23)n1 ?
p53 reactivator: 17%; Tb PFK inh: 6%; RXFP1 ag: 0%; RXFP1 antag: -10; gsp agonist: -49%; gsp antagonist: -6%

Results for COc1ccc2[nH]c3c(=O)n(CCCCC(=O)N4CCC(C(N)=O)CC4)c(=S)[nH]c3c2c1 ?
p53 reactivator: 4%; Tb PFK inh: 20%; RXFP1 ag: 2%; RXFP1 antag: -95*; gsp agonist: -3%; gsp antagonist: -4%

How did COc1ccc2oc(C(=O)OC/C(O)=C(\C#N)c3nc4ccccc4[nH]3)c(C)c2c1 do in these assays?
p53 reactivator: 5%; Tb PFK inh: 3%; RXFP1 ag: 23%; RXFP1 antag: 14; gsp agonist: 26%; gsp antagonist: 3%

What do the screens show for `c1ccc(C(O[C@H]2CCCN(CCc3ccc4c(c3)OCO4)C2)c2ccccc2)cc1`?
RXFP1 antag: -62*

How did Cc1nc2c(-c3ccc(F)cc3)c(C)nn2c(C)c1CCC(=O)N1CCN(c2ccc(F)cc2)CC1 do in these assays?
p53 reactivator: -1%; Tb PFK inh: -19%; RXFP1 ag: 1%; gsp agonist: 0%; gsp antagonist: -1%

Results for CCOC(=O)N1CCN(C(=O)c2cc3cc(Cl)ccc3[nH]2)CC1 ?
p53 reactivator: -1%; Tb PFK inh: 0%; RXFP1 ag: 6%; RXFP1 antag: 0; gsp agonist: -17%; gsp antagonist: 50µM*

How did COc1ccc(C(C)=O)cc1CSc1nnc(Nc2ccccc2C)s1 do in these assays?
p53 reactivator: -10%; Tb PFK inh: 0%; RXFP1 ag: 0%; gsp agonist: -46%; gsp antagonist: 11µM*

What do the screens show for `O=C(O)/C=C/C(=O)Nc1ccc(C2(c3ccc(NC(=O)/C=C/C(=O)O)cc3)c3ccccc3-c3ccccc32)cc1`?
p53 reactivator: -3%; Tb PFK inh: -6%; RXFP1 ag: 0%; RXFP1 antag: -61*; gsp agonist: -19%; gsp antagonist: 1%

How did COc1cc2c(c(OC)c1OC)-c1c(cc3c(c1OC)OCO3)C[C@H](C)[C@@](C)(O)C2 do in these assays?
p53 reactivator: -2%; Tb PFK inh: 2%; RXFP1 ag: 0%; gsp antagonist: -8%

What do the screens show for `NS(=O)(=O)c1ccc(N2C(=O)C3CC=CCC3C2=O)cc1` (stereo unspecified)?
p53 reactivator: 1%; Tb PFK inh: -5%; RXFP1 ag: -2%; RXFP1 antag: 5; gsp agonist: -2%; gsp antagonist: 6%

What do the screens show for `CCSc1nnc(NC(=O)C2CCN(C(=O)c3ccc(F)cc3)CC2)s1`?
p53 reactivator: 8%; Tb PFK inh: -1%; RXFP1 antag: 0; gsp agonist: inconclusive; gsp antagonist: -3%

What do the screens show for `COc1ccc(C2=CC(=O)C=CC2=O)cc1`?
p53 reactivator: -14%; Tb PFK inh: 6.7µM*; RXFP1 ag: 2%

Results for CCN(CC)S(=O)(=O)c1ccc(N(C)C)c(NC(=O)CSCc2c(C)noc2C)c1 ?
p53 reactivator: -50%; Tb PFK inh: -17%; RXFP1 ag: 0%; RXFP1 antag: 13; gsp agonist: 26%[15.4 µM]; gsp antagonist: 6%

How did Cc1csc2ncc(C(=O)NCc3ccccc3Cl)c(=O)n12 do in these assays?
p53 reactivator: -8%; Tb PFK inh: 2%; RXFP1 ag: 6%; gsp agonist: inconclusive; gsp antagonist: 3%

What do the screens show for `Cc1cc(C)n2nc(C(=O)N3CCN(c4ccc([N+](=O)[O-])cc4)CC3)nc2n1`?
p53 reactivator: -1%; Tb PFK inh: -2%; RXFP1 ag: 24%; gsp agonist: 26%; gsp antagonist: 11µM*

Results for Cc1nn(-c2ccc(F)cc2)c(Cl)c1/C=C(/CC(=O)O)c1nc2ccccc2s1 ?
RXFP1 antag: 4; gsp agonist: -21%; gsp antagonist: -20%
